Hit rate of the full screen: of about 5,500 compounds, about 2,000 (36%) were called active. Inconclusive results (about 18%) are left out. No stated cut-off is given here; in the data, active means normalized growth mostly below about 0.91 (no sharp cut-off); inconclusive means no clear call, values can overlap the other calls; inactive means mostly above about 0.92. The list shows a part of the results.
Experiment: chemical genetic growth profiling, strain panel (AID 1159580);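 further: tested at 20 µM; growth read once vehicle control cultures reached saturation at 30 °C; 1 = growth at the plate median or of vehicle wells; lower values mean less growth of the strain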
Details: growth OD
[1] = S. cerevisiae deletion strains, locus YDR150W, strain NUM1, hits give low values
[2] = S. cerevisiae deletion strains, locus YJR075W, strain HOC1, hits give low values
[3] = S. cerevisiae deletion strains, locus YMR307W, strain GAS1, hits give low values

Measured: normalized growth

C=C/C(C)=C/[C@@]1(C)SC(=O)C(C)=C1O
inactive: S. cerevisiae deletion strains, locus YAL040C, strain CLN3, hits give low values 0.998 | S. cerevisiae deletion strains, locus YCL061C, strain MRC1 (second series), hits give low values 1 | [1] 1.01 | S. cerevisiae deletion strains, locus YDR363W, strain ESC2, hits give low values 1.02 | S. cerevisiae deletion strains, locus YER002W, strain NOP16, hits give low values 0.986 | S. cerevisiae deletion strains, locus YGR078C, strain PAC10, hits give low values 1.01 | S. cerevisiae deletion strains, locus YGR229C, strain SMI1, hits give low values 1.01 | [2] 1 | [3] 0.998 | S. cerevisiae deletion strains, locus YNL175C, strain NOP13, hits give low values 0.996 | S. cerevisiae deletion strains, locus YNL197C, strain WHI3, hits give low values 1 | S. cerevisiae deletion strains, locus YNL224C, strain SQS1, hits give low values 1 | S. cerevisiae deletion strains, locus YNL322C, strain KRE1, hits give low values 0.999 | S. cerevisiae deletion strains, locus YOR083W, strain WHI5 (second series), hits give low values 0.999

C/C1=C\CC(C)(C)/C=C/CC2(C)OC2CC1 (stereo not given)
inactive: S. cerevisiae deletion strains, locus YBR021W, strain FUR4, hits give low values 1.02 | S. cerevisiae deletion strains, locus YBR229C, strain ROT2, hits give low values 1.01 | S. cerevisiae deletion strains, locus YCL029C, strain bik1, hits give low values 0.999 | S. cerevisiae deletion strains, locus YDL035C, strain GPR1, hits give low values 0.998 | S. cerevisiae deletion strains, locus YDL074C, strain BRE1, hits give low values 1.01 | S. cerevisiae deletion strains, locus YDL101C, strain DUN1, hits give low values 1.03 | S. cerevisiae deletion strains, locus YDL185W, strain tfp1, hits give low values 1.01 | S. cerevisiae deletion strains, locus YDL192W, strain arf1, hits give low values 1.01 | S. cerevisiae deletion strains, locus YDR101C, strain arx1, hits give low values 0.968 | [1] 1.01 | S. cerevisiae deletion strains, locus YDR162C, strain NBP2, hits give low values 1 | S. cerevisiae deletion strains, locus YDR318W, strain mcm21, hits give low values 0.997 | S. cerevisiae deletion strains, locus YDR388W, hits give low values 1.01 | S. cerevisiae deletion strains, locus YDR502C, strain sam2, hits give low values 1.03 | S. cerevisiae deletion strains, locus YEL061C, strain CIN8, hits give low values 1.01 | S. cerevisiae deletion strains, locus YER110C, hits give low values 1.02 | S. cerevisiae deletion strains, locus YER155C, strain BEM2, hits give low values 1 | S. cerevisiae deletion strains, locus YER167W, strain BCK2, hits give low values 1 | S. cerevisiae deletion strains, locus YGL078C, strain dbp3, hits give low values 1.01 | S. cerevisiae deletion strains, locus YGL086W, strain mad1, hits give low values 1.01 | S. cerevisiae deletion strains, locus YGL248W, strain PDE1, hits give low values 1.04 | S. cerevisiae deletion strains, locus YGR135W, strain pre9, hits give low values 1.05 | S. cerevisiae deletion strains, locus YGR252W, strain gcn5, hits give low values 1.05 | S. cerevisiae deletion strains, locus YHR030C, strain SLT2, hits give low values 1 | S. cerevisiae deletion strains, locus YHR079C, strain IRE1 (second series), hits give low values 1.01 | S. cerevisiae deletion strains, locus YHR094C, strain hxt1, hits give low values 1.02 | S. cerevisiae deletion strains, locus YHR129C, strain ARP1, hits give low values 1.01 | S. cerevisiae deletion strains, locus YHR200W, strain rpn10, hits give low values 1.01 | S. cerevisiae deletion strains, locus YIL066C, strain RNR3, hits give low values 1.01 | S. cerevisiae deletion strains, locus YIL073C, strain SPO22, hits give low values 1.04 | S. cerevisiae deletion strains, locus YIL125W, strain kgd1, hits give low values 1.01 | S. cerevisiae deletion strains, locus YIR030C, strain dcg1, hits give low values 0.999 | S. cerevisiae deletion strains, locus YJL095W, strain BCK1, hits give low values 1.08 | S. cerevisiae deletion strains, locus YJL134W, strain LCB3, hits give low values 1 | S. cerevisiae deletion strains, locus YJL168C, strain set2, hits give low values 1.02 | S. cerevisiae deletion strains, locus YJL187C, strain SWE1 (second series), hits give low values 1.03 | S. cerevisiae deletion strains, locus YJR043C, strain POL32, hits give low values 0.99 | [2] 1.01 | S. cerevisiae deletion strains, locus YKL009W, strain mrt4, hits give low values 1.01 | S. cerevisiae deletion strains, locus YKL068W, hits give low values 1 | S. cerevisiae deletion strains, locus YKL085W, strain MDH1 (second series), hits give low values 1.01 | S. cerevisiae deletion strains, locus YKL085W, strain MDH1, hits give low values 1.01 | S. cerevisiae deletion strains, locus YKR001C, strain vps1, hits give low values 0.998 | S. cerevisiae deletion strains, locus YLR039C, strain RIC1, hits give low values 1.04 | S. cerevisiae deletion strains, locus YLR058C, strain SHM2, hits give low values 1.01 | S. cerevisiae deletion strains, locus YLR102C, strain apc9, hits give low values 1.01 | S. cerevisiae deletion strains, locus YLR262C, strain YPT6, hits give low values 1.07 | S. cerevisiae deletion strains, locus YLR268W, strain sec22, hits give low values 0.99 | S. cerevisiae deletion strains, locus YLR342W, strain FKS1 (second series), hits give low values 1.02 | S. cerevisiae deletion strains, locus YLR371W, strain rom2, hits give low values 0.984 | S. cerevisiae deletion strains, locus YLR418C, strain cdc73, hits give low values 1.08 | S. cerevisiae deletion strains, locus YML016C, strain PPZ1, hits give low values 1 | S. cerevisiae deletion strains, locus YML032C, strain rad52, hits give low values 1 | S. cerevisiae deletion strains, locus YML124C, strain tub3, hits give low values 1 | S. cerevisiae deletion strains, locus YMR078C, strain ctf18, hits give low values 1.01 | S. cerevisiae deletion strains, locus YMR223W, strain ubp8, hits give low values 1.01 | S. cerevisiae deletion strains, locus YMR263W, strain SAP30, hits give low values 1.02 | [3] 0.978 | S. cerevisiae deletion strains, locus YNL067W, strain RPL9B, hits give low values 1.02 | S. cerevisiae deletion strains, locus YNL153C, strain GIM3, hits give low values 1.03 | S. cerevisiae deletion strains, locus YNL233W, strain BNI4, hits give low values 1.03 | S. cerevisiae deletion strains, locus YNL250W, strain rad50, hits give low values 1.01 | S. cerevisiae deletion strains, locus YNL271C, strain bni1, hits give low values 1.01 | S. cerevisiae deletion strains, locus YNL298W, strain CLA4, hits give low values 0.995 | S. cerevisiae deletion strains, locus YNL307C, strain MCK1, hits give low values 1.03 | S. cerevisiae deletion strains, locus YNR052C, strain pop2, hits give low values 1.01 | S. cerevisiae deletion strains, locus YOL006C, strain TOP1, hits give low values 1 | S. cerevisiae deletion strains, locus YOL012C, strain htz1 1.6 | S. cerevisiae deletion strains, locus YOL147C, strain pex11, hits give low values 1.01 | S. cerevisiae deletion strains, locus YOR061W, strain CKA2, hits give low values 0.994 | S. cerevisiae deletion strains, locus YOR069W, strain VPS5, hits give low values 1.01 | S. cerevisiae deletion strains, locus YOR136W, strain idh2, hits give low values 1 | S. cerevisiae deletion strains, locus YOR144C, strain elg1, hits give low values 1 | S. cerevisiae deletion strains, locus YOR184W, strain ser1, hits give low values 0.986 | S. cerevisiae deletion strains, locus YOR316C, strain cot1, hits give low values 1 | S. cerevisiae deletion strains, locus YPR119W, strain clb2, hits give low values 1.02 | S. cerevisiae deletion strains, locus YPR141C, strain kar3, hits give low values 1.01 | S. cerevisiae deletion strains, locus YPR163C, strain tif3, hits give low values 1.02 | S. cerevisiae deletion strains, locus YPR167C, strain met16, hits give low values 1.02 | S. cerevisiae deletion strains, strain wtn01, hits give low values 0.974 | S. cerevisiae strains, strain wild type, hits give low values 1.01
